# Rab9 promoter act: Rab9 promoter activation; Huh7 Rab9 promoter-luciferase reporter, luminescence, 24 h; Potency, µM (doses to about 9.22 µM), for inactives: at the top dose activation, negative = inhibition, most hits filed as activators; hit rate 2.8% among 320,000; note: % of control where 0% means no effect; nearly all actives have a fitted effect of over 60% in size
#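 Luminescence read-out: Huh7 cells stably expressing Rab9-luciferase, treated 24 h with compound at 37 °C, then lysed with luciferase reagent for 10 min at ambient before reading.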
# ELG1 genotox: genotoxicity induction in ELG1-luciferase HEK293T cells; HEK293T ELG1-luciferase reporter, luminescence, 16 h; hit rate 1.3% among 330,000; Potency, µM (doses to about 46 µM), for the others: top-dose activity change, positive = activation, hits mostly activators; note: % of control where 0% means no effect; nearly all actives have a fitted effect of over 60% in size
#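 Reporter readout depends on ELG1 protein level, which increases with genetic stress. After 16 hr compound exposure at 37 °C, luciferase activity was quantified using ONE-Glo.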
# NPC1 prom act: activators of NPC1 promoter. hit rate 2.4% among 320,000. Potency, µM (doses to about 9.22 µM), for inactives: at the top dose activation, hits mostly activators. Huh7 NPC1 promoter luciferase reporter, 24 h; note: % of control where 0% means no effect; nearly all actives have a fitted effect of over 60% in size
#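 Cells: Huh7 expressing luciferase under the NPC1 promoter, 1500/well. Seeded 2 h, compound added, incubated 24 h at 37 °C. Luciferase reagent, 10 min ambient, then luminescence.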
# KinaseGlo FLuc: blocks Kinase-Glo luciferase, a counter-screen artifact. Q27757. Kinase-Glo luciferase, ATP luminescence, 8 min. Potency, µM (top dose mostly 38.3 µM), for the others: top-dose activity change, negative = inhibition, hits mostly inhibitors. hit rate 0.28% among 200,000. AID 1379; note: % is set by controls: 0 for no effect and ±100 for the full control effect; nearly all actives have a fitted effect of over 60% in size
#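 Compounds were added to a substrate mix at pH 7.2 (50 mM imidazole, 10 uM ATP, within the enzyme's linear range), followed by Kinase-Glo detection reagent; luminescence was measured after 8 minutes at ambient temperature.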
# FLuc modulator: inhibits or activates purified firefly luciferase, miR-21 counter-screen; P08659; purified FLuc, Km substrates, luminescence inhibition; Potency, µM (highest dose often 57.5 µM), for the others: top-dose activity change, negative = inhibition, hits mostly inhibitors; hit rate 6.9% among 360,000; AID 588342;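 note: plate controls were vehicle for no effect and reference inhibitor for full effect; nearly all actives have a fitted effect of over 55% in size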
# Target sequence (P08659 whole entry, looked up): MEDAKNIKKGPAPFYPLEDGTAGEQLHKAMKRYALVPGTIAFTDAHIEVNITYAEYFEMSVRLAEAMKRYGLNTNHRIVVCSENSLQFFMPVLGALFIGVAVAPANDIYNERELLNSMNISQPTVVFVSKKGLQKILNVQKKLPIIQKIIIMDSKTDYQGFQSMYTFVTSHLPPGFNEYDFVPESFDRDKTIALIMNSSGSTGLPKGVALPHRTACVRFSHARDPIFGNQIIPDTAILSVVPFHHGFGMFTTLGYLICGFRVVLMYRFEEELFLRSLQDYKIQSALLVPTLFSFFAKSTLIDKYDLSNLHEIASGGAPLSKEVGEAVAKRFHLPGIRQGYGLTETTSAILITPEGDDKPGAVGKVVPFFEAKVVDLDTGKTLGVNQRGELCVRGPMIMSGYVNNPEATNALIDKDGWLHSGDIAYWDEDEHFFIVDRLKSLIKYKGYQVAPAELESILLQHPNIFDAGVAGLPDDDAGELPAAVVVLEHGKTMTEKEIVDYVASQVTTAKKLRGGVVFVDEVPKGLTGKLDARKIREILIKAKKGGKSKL
#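 Purified P. pyralis luciferase, 10 nM final, with Km-level 10 uM D-luciferin and 10 uM ATP in 50 mM Tris acetate pH 7.5, 10 mM Mg acetate, 0.01% Tween-20, 0.05% BSA; 6-point qHTS titration about 60 µM downward; luminescence read.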
# SMN2 splice up: SMN2 splice variant enhancement. HEK293 SMN2-luciferase splicing reporter, luminescence, 30-36 h. Potency, µM (titrated, usually from 46.1 µM), without a hit: at the highest dose activity change, positive = activation, hits mostly activators. hit rate 2.8% among 210,000; note: % of control where 0% means no effect; nearly all actives have a fitted effect of over 55% in size
#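 qHTS luciferase splicing reporter: luminescence rises when SMN2 exon 7 is included in transfected HEK293 cells. Compound exposure lasted 30-36 h at 37C, with 4.5 mM final sodium butyrate as control, followed by a ONE-Glo read.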
# * marks the source's active call; other numbers are inactive results; ? = inconclusive; . = no result given; [ ] = dose if it differs, or a comment. Shown are actives, neighbours in structure and some others; about 7.4% of the full set was active somewhere. Calls come from the whole dose curve; as a rule, active = well fitted curve in the direction sought with a large enough effect; inconclusive = small, poorly fitted or top-dose-only effect, or another doubt; inactive = no such curve, though single readings can be large; an effect the other way counts as inactive or inconclusive. Potency is the fitted concentration of half-maximal effect.
SMILES,Rab9 promoter act,ELG1 genotox,NPC1 prom act,KinaseGlo FLuc,FLuc modulator,SMN2 splice up
Oc1ccc(-c2csc(Nc3ccccn3)n2)cc1O,-14%,3.7µM*,?,.,9.5µM*,.
Cc1ccc(OCC(=O)Nc2cc(-c3cccc(C)c3)nn2-c2ccccc2)cc1,.,.,.,.,-1%,.
O=C(Nc1cccc(NC(=O)c2cccs2)c1)c1ccc(Br)o1,4%,-1%,-1%,.,24µM*,.
CCc1ccccc1NC(=O)Cn1c(=O)n(CCCCCC(=O)NCc2ccc(C)cc2)c(=O)c2sccc21,.,.,.,.,-4%,0%
Cc1ccnc(NC(=O)CCC(=O)c2cccs2)c1,?,?,?,.,0.34µM*,.
Cc1c(C2=CCN(S(=O)(=O)c3ccc(CC(C)C)cc3)CC2)c2ccccc2n1CC(=O)N1CCCC1,.,.,.,.,-9%,-3%
COc1ccc(NC(=O)Cn2cc(S(=O)(=O)N3CCN(c4ccccc4F)CC3)c3ccccc3c2=O)cc1Cl,.,.,.,.,1%,4%
CCn1c(SCC(=O)N/N=C/C(C)=C/c2ccco2)nnc1-c1ccccc1,2%,-2%,-2%,1%,15µM*,-11%
CCc1nnc(NC(=O)/C=C/c2ccco2)s1,1.8µM*,?,?,3%,?,13µM*
Cc1ccc(NC(=O)c2ccccc2NC(=O)c2cccs2)cc1,4%,4%,-9%,.,?,.
COc1ccc2nc(NC(=O)c3ccccc3[N+](=O)[O-])sc2c1,?,6%,27%,.,?,.
CCCCCC/C=N/Nc1nnc(Cc2ccccc2)c(=O)[nH]1,-4%,-3%,-5%,.,1%,.
O=C1CC(c2ccco2)Sc2nc3ccccc3n21 (stereo not given),-3%,?,-1%,-6%,12µM*,11%
COC(=O)CCn1nnc(-c2ccc(C)cc2)n1,3%,?,-2%,4%,17µM*,19%
Cc1[nH]c2ccccc2c1/C=C(\C#N)C(=O)NC(C)c1ccccc1 (stereo not given),3%,3%,-2%,1%,-8%,1%
Nc1ncnc2c1nc(Br)n2C1OC2COP(=O)(O)O[C@@H]2C1O (stereo not given in full),2%[46.1 µM],.,0%[46.1 µM],.,.,.
CC(=O)N1CCC(C(=O)N2CCN(S(=O)(=O)c3cccs3)CC2)CC1,3%,0%,-1%,.,2%,.
Cc1ccc(-c2nn(-c3ccccc3)cc2/C=N/n2c(-c3ccncc3)n[nH]c2=S)cc1,-4%,18%,-9%,.,-1%,.
CCOC(=O)CC1=NN(c2ccccc2)C(=O)/C1=C\c1ccc(N(C)C)cc1,-3%,3%,-11%,-14%,11µM*,16%[1.84 µM]
CC(=O)c1sc(N/N=C2\CC3CC2C(C)C3(C)C)nc1C (stereo not given),?,?,?,3%,13µM*,.
Clc1ccc(/C=N/Nc2nnc(Cl)c3ccccc23)cc1,?,?,?,-19%,?,11µM*
O=C(/C=C\Nc1cccc(F)c1)c1cccs1,4µM*,?,4µM*,-23%,0.85µM*,6.3µM*
CCOC(=O)c1ccc(CNC(=O)c2cc(COc3ccccc3SC)on2)o1,?,?,2.5µM*,.,8.5µM*,.
Oc1ccc(NCc2ccc(OCc3ccccc3Cl)cc2)cc1,.,.,.,.,27µM*,7%
N#C/C(=C/c1cccs1)c1ccccn1,4.5µM*,?,2.8µM*,.,12µM*,.
CC(=O)N1CCC(=NNc2nc3ccccc3[nH]2)CC1,-6%,3%,1%,6%,?,?
Cc1cccc(NS(=O)(=O)c2ccc3oc(=O)c4ncn(C)c4c3c2)c1C,.,.,.,.,-4%,.
O=C(CSc1nc2c([nH]c3ccccc32)c(=O)n1-c1ccc(F)cc1)NCC1CCCO1 (stereo not given),.,.,.,.,1%,.
COc1ccccc1CNc1ncnc2c1cnn2-c1ccccc1,3%,12%,17%,.,?,.

# Bioassay records as filed in PubChem BioAssay.
